Lassa entry inh – blocks Lassa virus binding to or entry into cells | Lassa virus pseudotype entry inhibition, cell reporter | Potency, µM (top dose mostly 37.9 µM), hits mostly inhibitors | actives 1.2% (n = 300,000) | AID 540256; calls by dose curve; tested in HEK293 cells; further: nearly all actives have a fitted effect of over 50% in size
Marburg entry inh – Marburg virus entry inhibition. Marburg virus pseudotyped entry inhibition, cell reporter. Potency, µM (top dose mostly 37.8 µM), hits mostly inhibitors. actives 1.8% (n = 300,000). AID 540276; calls by dose curve; tested in HEK293 cells
FMDV antiviral – blocks foot and mouth disease virus. FMDV antiviral cell-based qHTS. Potency, µM (series often up to 57.9 µM), usual class: inhibitors. actives 1.2% (n = 410,000). AID 1159524; calls by dose curve; tested in HEK293T cells; further: read-out not given here; nearly all actives have a fitted effect of over 45% in size
HCMV antiviral – human cytomegalovirus inhibition; HFF cells, HCMV-luciferase reporter, 72 h; hits give low values; actives 4.5% (n = 410,000); activity change, negative = inhibition, % at 57.5 µM; in the data active means activity change below about -60%; inconclusive means no clear call, values can overlap the other calls; inactive means above about -39%
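Steps: HFFs plated, 16 h 37C; compounds added; HCMV-luciferase added to MOI 1 PFU/cell; 72 h 37C; OneGlo reagent, 5 min room temperature; luminescence read, normalized to controls.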
Of the large screens only hits and unclear results are named; the others gave an inactive call. Compounds with a hit are over-represented: about 6.2% of the library has one in this group of screens.

Cc1cc(N2CCN(S(=O)(=O)c3ccccc3)CC2)c2ccccc2n1	Marburg entry inh inconclusive, FMDV antiviral inconclusive, HCMV antiviral -88
CCN(CC)C(=O)c1ncn(C)c1C(=O)N(CC)CC	HCMV antiviral -66.4 (no result: Lassa entry inh, Marburg entry inh)
O=S(=O)(c1ccccc1)N1CCN(c2ccnc3cc(Cl)ccc23)CC1	Lassa entry inh inconclusive, Marburg entry inh inconclusive, FMDV antiviral 25µM, HCMV antiviral inconclusive
C[C@H]1CN=C(N(C)C)N1CCc1ccccc1	HCMV antiviral -67 (no result: Lassa entry inh, Marburg entry inh)
COc1ccc(-c2noc(C3CCCN(C(=O)c4ccccc4OC)C3)n2)cc1 (stereo not given)	Marburg entry inh inconclusive, HCMV antiviral -84
N#CC1=C(N)N(c2ccc(Br)cc2)C2=C(C(=O)CCC2)C1c1cccnc1 (stereo not given)	Marburg entry inh inconclusive
CCOc1cccc(CC(=O)NCc2ccc3c(c2)CCN3C(=O)c2cccc(C)c2)c1OCC	Lassa entry inh 11µM, Marburg entry inh inconclusive, FMDV antiviral 14µM, HCMV antiviral -67
C=CCn1c(Cc2cccs2)nnc1SCC(=O)NCc1ccco1	FMDV antiviral inconclusive
O=[N+]([O-])c1ccc(C[n+]2ccc(Cc3ccccc3)cc2)cc1	HCMV antiviral -74
N#Cc1nc(COc2ccccc2)oc1N1CCCC1	Marburg entry inh inconclusive
CCc1ccc(C(=O)c2cnc3ccc(C)cc3c2S(=O)(=O)c2ccc(OC)cc2)cc1	HCMV antiviral inconclusive (no result: Lassa entry inh)
CCc1ccccc1NC(=O)NCc1ccc2c(c1)CCN2C(=O)c1ccccc1	none (no result: Marburg entry inh)
O=C(Nc1ccc(Cc2ccncc2)cc1)c1ccc([N+](=O)[O-])o1	Lassa entry inh inconclusive, Marburg entry inh inconclusive, HCMV antiviral -100.9
Cc1cc(N2CCN(C(=O)c3ccoc3)CC2)n2nc(-c3ccccc3)cc2n1	FMDV antiviral inconclusive (no result: Lassa entry inh, Marburg entry inh)
COCCNC(=S)N/N=C(\C)c1ccc(OC)cc1	Lassa entry inh inconclusive
Cc1ccc(Cl)cc1NC(=O)CC(O)(C(F)(F)F)C(F)(F)F	Lassa entry inh inconclusive, Marburg entry inh inconclusive, HCMV antiviral -102 (no result: FMDV antiviral)
O=C(NCCCc1nc2ccccc2n1Cc1ccc(Cl)cc1Cl)c1ccco1	FMDV antiviral inconclusive
Nc1cccc2c1Cc1cc([N+](=O)[O-])ccc1-2	HCMV antiviral -101
O=C(NCC1CCN(Cc2cccc(Cl)c2)CC1)C1CCCN(c2ncnc3c2nc2n3CCCCC2)C1 (stereo not given)	HCMV antiviral inconclusive (no result: Lassa entry inh, Marburg entry inh)
Cc1ccc(S(=O)(=O)N(CC(=O)N2CCC(C)CC2)c2ccccc2)cc1	none
COc1cccc(N2CCN(C(=O)CN(c3ccc(C)cc3)S(=O)(=O)c3c(C)n[nH]c3C)CC2)c1	none (no result: Lassa entry inh, Marburg entry inh)
CC1(c2ccccc2)O[C@@H]2C[C@H]3[C@@H]4CCC5=CC(=O)C=C[C@]5(C)[C@@]4(F)[C@@H](O)C[C@]3(C)[C@]2(C(=O)CO)O1 (stereo not given in full)	Lassa entry inh inconclusive, Marburg entry inh 10µM, FMDV antiviral inconclusive
COc1cccc(NC(=S)/C(=C(\[O-])c2cc(C)n(-c3ccccc3F)c2C)[n+]2ccc(N(C)C)cc2)c1	HCMV antiviral -94.7 (no result: Lassa entry inh, Marburg entry inh)
COc1ccc(C(=O)N2CCCC(c3nc(-c4cccs4)no3)C2)cc1 (stereo not given)	none
Cc1nc(NCc2ccco2)c2c(C)c(C)sc2n1	Marburg entry inh inconclusive, FMDV antiviral inconclusive, HCMV antiviral -104.6
Cc1cc(C)cc(N(CC(=O)NCc2ccc3c(c2)OCO3)C(=O)CCC(=O)Nc2ccccn2)c1	Lassa entry inh 10µM, Marburg entry inh inconclusive, FMDV antiviral inconclusive
CCOC(=O)C1=CCN(S(=O)(=O)c2ccc(F)cc2)C1c1cccc(Cl)c1 (stereo not given)	none (no result: Lassa entry inh, Marburg entry inh)
CCCC(=O)N1CCC1(C)C(=O)Nc1cc(C)ccc1C (stereo not given)	none (no result: Lassa entry inh, Marburg entry inh)
S=C(Nc1cccc(Br)c1)c1ccccc1	Lassa entry inh inconclusive, HCMV antiviral -74
CCn1c(O)c(C2=NCCCC2)c2ccccc21	Marburg entry inh inconclusive
O=C(NCCN1CCCCC1)Nc1ccc([N+](=O)[O-])cc1	none
O=C(Nc1cccc(NC(=O)c2cccs2)c1)c1ccc([N+](=O)[O-])o1	Lassa entry inh inconclusive, Marburg entry inh inconclusive, HCMV antiviral -92.3
Cc1ccc(Nc2ccc3cc(S(=O)(=O)N4CCC(C)CC4)ccc3n2)c(Cl)c1	none (no result: Marburg entry inh)
CCn1c(C(C)NC(=O)c2cccs2)nc2ccccc21 (stereo not given)	HCMV antiviral inconclusive (no result: Lassa entry inh, Marburg entry inh)
CCOC(=O)C1=C(COC(=O)c2ccc(C)s2)NC(=O)NC1C (stereo not given)	none
O=C(CNC(=O)c1ccco1)N/N=C/c1cc(Br)ccc1O	Marburg entry inh 2µM (no result: Lassa entry inh)
COc1ccc(NC(=O)C(NC(=O)OC(C)(C)C)C(C)OCc2ccccc2)cc1 (stereo not given)	none
Cc1ccc(S(=O)(=O)Cc2sc3ccccc3[n+]2C)cc1	none
CCC(O)C1CCN(Cc2cn(Cc3ccccc3)nc2-c2cc3ccccc3o2)CC1 (stereo not given)	HCMV antiviral -61.3 (no result: Lassa entry inh, Marburg entry inh)
COc1ccc(/C=C2\SC(=O)N(CCNC(=O)Cc3coc4cc(C)ccc34)C2=O)cc1OC	Marburg entry inh inconclusive, FMDV antiviral 40µM, HCMV antiviral -99
O=C(Cn1cnc2ccccc2c1=O)NCCC(=O)N1CCC2(CC1)OCCO2	none
O=C(c1ccoc1)N1CCN(c2cc(-c3ccccc3)nc3cc(-c4ccccc4)nn23)CC1	FMDV antiviral 35.5µM, HCMV antiviral -98.1 (no result: Lassa entry inh, Marburg entry inh)
Cn1cccc1/C=N/n1c(-c2ccc(C(C)(C)C)cc2)n[nH]c1=S	Lassa entry inh 10µM, Marburg entry inh inconclusive, HCMV antiviral inconclusive
CCc1cc(=O)oc2c(CNCc3ccccc3F)c(O)c(Cl)cc12	none (no result: Lassa entry inh, Marburg entry inh)
Oc1ccccc1CNc1ccc(Br)cn1	Lassa entry inh inconclusive, Marburg entry inh inconclusive, HCMV antiviral -105
CN(C(=O)Oc1ccc([N+](=O)[O-])cc1)c1ccccc1	Marburg entry inh inconclusive, HCMV antiviral inconclusive
O=C(Nc1ccc(Cc2ccncc2)cc1)c1cccc([N+](=O)[O-])c1	none
CN1CCN(c2cc(-c3ccccc3)nc3cc(-c4ccc(F)cc4)nn23)CC1	Lassa entry inh inconclusive, Marburg entry inh inconclusive
O=c1[nH]nc(SCCS(=O)(=O)c2ccc(F)cc2)n1-c1ccc2c(c1)OCCO2	Marburg entry inh inconclusive, HCMV antiviral -81
Nc1cc[n+](CC(=O)c2ccc3c(c2)OCCO3)cc1	Lassa entry inh inconclusive, FMDV antiviral inconclusive, HCMV antiviral -82.3
CCOC(=O)C1=C[C@@H](C(C)(C)C)N(S(=O)(=O)c2ccc(OC)cc2)[C@H]1c1ccccc1	none (no result: Lassa entry inh, Marburg entry inh)

Assay outcomes deposited in PubChem by National Center for Advancing Translational Sciences (NCATS).
